This is a sample that favours compounds with a hit; in the whole collection about 7.8% have one here.
Vaccinia mCherry: vaccinia inhibition (mCherry reporter). 310,000 compounds, 0.63% hits. Vaccinia virus mCherry reporter infection, fluorescence. Potency, µM (titrated, usually from 36.5 µM), actives largely listed as inhibitors. AID 720579; calls by dose curve; tested in A549 cells; also: nearly all actives have a fitted effect of over 35% in size
HCV inh: blocks hepatitis C virus. Huh7.5.1 HCVcc-Cre infection, luciferase reporter, 44 h. Potency, µM (highest dose often 41.8 µM), most hits filed as inhibitors. 340,000 compounds, 3.4% hits; active = well fitted inhibition curve with a large enough effect; inconclusive = small, poorly fitted or top-dose-only effect, or another doubt; inactive = no such curve, though single readings can be large or run the other way
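After 44 h co-culture of compound, cells and HCVcc-Cre (~0.5 moi), substrate is added for 15 min at room temperature and luciferase measured over 15 sec. Cells were seeded at 1,000/well and pre-cultured 4 h.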
Lassa entry inh: blocks Lassa virus binding to or entry into cells. 300,000 compounds, 1.2% hits. Lassa virus pseudotype entry inhibition, cell reporter. Potency, µM (series often up to 37.9 µM), usual class: inhibitors; calls by dose curve; tested in HEK293 cells; also: nearly all actives have a fitted effect of over 50% in size
VACV Venus inh: inhibitors of vaccinia virus (Venus reporter) | Vaccinia virus Venus reporter expression, fluorescence | Potency, µM (highest dose often 36.5 µM), usual class: inhibitors | 330,000 compounds, 0.46% hits; calls by dose curve; tested in A549 cells; also: nearly all actives have a fitted effect of over 30% in size
HCMV inh: inhibitors of human cytomegalovirus. activity change, negative = inhibition, % at 57.5 µM. AID 1259415. HFF cells, HCMV-luciferase reporter, 72 h; hits give low values. 410,000 compounds, 4.5% hits; in the data active = activity change below about -60%; inconclusive = no clear call, values can overlap the other calls; inactive = above about -39%
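Two-dose cell screen: HFF monolayers treated with compounds and infected with luciferase-expressing HCMV at 1 PFU/cell, 72 h at 37C, then lysed for luciferase measurement.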
Marburg entry inh: inhibitors of Marburg virus binding or cell entry | 300,000 compounds, 1.8% hits | Potency, µM (doses to about 37.8 µM), actives largely listed as inhibitors | Marburg virus pseudotyped entry inhibition, cell reporter | AID 540276; calls by dose curve; tested in HEK293 cells
A number is an active result; n = inactive; u = inconclusive; x = not tested or not shown; ! = a repeat was not active; [ ] = remark or other dose.

SMILES	Vaccinia mCherry	HCV inh	Lassa entry inh	VACV Venus inh	HCMV inh	Marburg entry inh
CCOc1cc2[nH]c(=O)n(CCCCC(=O)N3CCCCCC3)c(=O)c2cc1OCC	x	n	u	x	-104	n
CCCCN(CCCNC(=O)Cn1nc(CC)n2c(cc3sc(C)cc32)c1=O)Cc1ccccc1	x	8.9µM	x	x	n	x
CCOC(=O)n1c(=O)n(Cc2ccccc2)c2ccccc21	n	n	n	n	u	n
Cc1ccccc1-c1ncc(CN2CCC(CO)(CCCc3ccccc3)CC2)cn1	x	u	x	x	-64.2	x
CCN1CCN(C(=O)c2cc(COc3ccc(F)cc3F)on2)[C@@H](C)C1=O	n	11.2µM	u	n	u	u
CSc1ccc(C(=O)c2[nH]c(=O)[nH]c2C)cc1	n	6.3µM!	n	n	n	u
C=CCN1C(=O)c2ccccc2NC1c1ccc(Br)s1 (stereo not given)	u	n	n	n	u	n
CCOc1ccc(-c2nc(N)ncc2Oc2ccc(OC)cc2)c(O)c1	u	14.1µM	n	n	n	n
COCCN1C(=O)CC[C@@]23C1=NC(C(=O)OC)=C(C(=O)OC)[C@@H]2N(CC=C(C)C)c1ccccc13	x	x	x	x	x	n
CCOC(=O)c1c(C)[nH]c(C(=O)Nc2ccc(NC(C)=O)cc2)c1C	x	u	n	x	-65	u
NC(=O)c1cc(N)ccc1N1CCCC1	n	n	n	n	n	n
CC1=C(C(=O)OCc2ccccc2)N2C(=O)[C@@H](NC(=O)OCc3ccccc3)[C@H]2SC1	n	x	x	n	x	x
CC1CCN(S(=O)(=O)c2cnc(Cl)c(Br)c2)CC1	n	n	n	n	n	n
COc1cccc(-c2nc(CS(=O)(=O)CC(=O)NCc3ccccc3)c(C)o2)c1	n	u	n	n	n	n
Cc1ccc2cc(CNC(C)CO)c(N3CCC(O)CC3)nc2c1 (stereo not given)	n	x	x	n	x	x
O=C(NNC(=O)c1cccnc1SCc1cccc([N+](=O)[O-])c1)c1ccccn1	4µM	u	u	u	-100	3.2µM
Cc1cc(C)nc(-c2cccc3c2OC(CNC(=O)c2ccc(Cn4nc(C)cc4C)cc2)C3)n1 (stereo not given)	n	x	x	n	x	x
O=C(Nc1ccc(N2CCCCCC2)cc1)c1ccccc1Cl	u	u	n	n	n	u
CC1CCCN(S(=O)(=O)c2cc(C(=O)NCc3ccco3)ccc2Cl)C1 (stereo not given)	x	u	x	x	n	x
O=C(NC(=S)N(CCCCO)C1CCCCC1)c1sc2ccccc2c1Cl	n	n	u	u	u	13µM
COc1ccc(Oc2ccc(/C=C/C(=O)c3ccc(O)cc3)cc2[N+](=O)[O-])cc1	u	u	12.6µM	u	-98.2	u
O=C(NCc1ccc2c(c1)OCO2)c1cc(-c2ccccn2)nc2ccccc12	n	10µM	n	n	n	n
O=C1c2cccc(NCCCNCCO)c2C(=O)c2cccc(NCCCNCCO)c21	u	u	n	u	-97.9	u
COc1ccc(NS(=O)(=O)c2ccc3c(c2)CCN3C(=O)CCC(=O)O)cc1Cl	n	x	n	n	n	n
CCc1cccc(NC(=O)Cn2c(=O)c(C(F)(F)F)nc3ccccc32)c1	n	x	u	n	n	x
SMILES	Vaccinia mCherry	HCV inh	Lassa entry inh	VACV Venus inh	HCMV inh	Marburg entry inh
COC(C(=O)Nc1ccc(S(=O)(=O)Nc2ccc(F)cc2)cc1)c1ccccc1 (stereo not given)	u	n	u	u	-62	7.9µM
CC(C)(C)c1ccc(C(=O)NNC(=S)NCc2ccco2)cc1	n	n	u	n	n	u
O=C(Oc1ccc(C(=S)N2CCOCC2)cc1)c1ccc([N+](=O)[O-])cc1[N+](=O)[O-]	x	n	x	x	n	x
CN1C[C@@H]2C[C@@H](c3cccn3-c3nccs3)N3CCC[C@@]23C1=O	n	n	u	n	u	n
Cc1onc(-c2c(Cl)cccc2Cl)c1C(=O)c1c[nH]c(C(=O)NCC2CCCO2)c1 (stereo not given)	n	11µM	8.9µM	n	n	u
Cc1cccc(-c2noc(-c3ccccc3OCC(=O)Nc3ccc([N+](=O)[O-])cc3)n2)c1	n	x	n	n	n	n
CC(=O)O[C@@H]1N=C(c2ccccc2)c2ccccc2NC1=O	x	x	x	x	x	n
CN(C)/N=C/c1c(O)ccc2ccccc12	x	10µM	n	n	n	n
Clc1ccccc1Nc1nc(-c2ccncc2)nc2ccccc12	x	7.08µM	x	x	n	x
Cc1cccc(-c2ncc(CN3CCN(C4CCCC4)C(CCO)C3)cn2)c1 (stereo not given)	n	n	n	n	n	u
O=[N+]([O-])c1ccc(C[n+]2ccccc2)cc1	n	n	x	n	n	x
CCOC(=O)/C(=C\c1ccccc1)C(=O)CCN1CCOCC1	n	10µM	n	n	n	n
Cc1ccccc1C1=NOC2CN(C(=O)/C=C/c3ccccc3)CC12 (stereo not given)	x	x	x	x	n	x
Cc1cc(Cl)ccc1OCC(=O)Nc1ccncc1	x	13µM	x	x	-60	x
CCN(CC)S(=O)(=O)c1cc(OC)ccc1N=Nc1ccc(O)c2ncccc12	u	5µM	x	u	-97	x
O=C(Nc1ccccc1-c1nc2ccccc2o1)c1ccc2c(c1)OCCO2	x	x	x	x	x	n
O=C(Nc1ccc(CN2CCOCC2)cc1)c1ccc(Br)cc1	x	u	x	x	n	x
O=C1NC(=Nc2ccccc2)S/C1=C\c1cccn1-c1ccccc1	x	2.8µM	u	u	n	u
CCOc1cccc(=NC2CCCCC2)c2c(C)n(C)c(C)c12	20µM	u	n	u	-110	u
CCC(CO)[n+]1c(C)cc(/C=C2\Sc3ccccc3N2Cc2ccccc2)cc1C (stereo not given)	n	u	u	n	-100	u
Cc1nnsc1C(=O)N/N=C/c1ccccc1	n	n	n	n	n	u
CN(c1ccccc1)S(=O)(=O)c1cccc(C(=O)Nc2ccc(N3CCOCC3)cc2)c1	n	10µM	n	n	n	u
CCOC(=O)c1cccc(NC(=O)C2CCN(S(=O)(=O)c3cccs3)CC2)c1	x	u	u	x	n	u
CCNC(=S)N1CCN(c2ccc([N+](=O)[O-])cc2)CC1	n	n	n	n	n	n
CCc1ccc(S(=O)(=O)c2nnn3c2nc(NCCC(C)C)c2cc(Cl)ccc23)cc1	u	x	x	u	n	n
COc1ccc(-n2nnnc2SCC(=O)N2C(C)CCCC2C)c(OC)c1 (stereo not given)	n	n	n	n	-79.2	n
Fc1ccc(CNc2nc(-c3cccnc3)nc3ccccc23)cc1	n	11.2µM	n	n	n	u
Cc1cccc(Nc2c3c(nc4ccccc24)CCC3)c1	n	u	u	n	n	11µM
Cc1ccc(-n2cc(-c3ccc([N+](=O)[O-])cc3)[nH]c2=S)c(C)c1	u	u	n	n	-64	n

Source: PubChem
